{"source": "PubChem BioAssay (NCI)", "note": "About 83,000 compounds went through this panel and 20% of them were active in at least one assay; those are over-represented in the sample as a whole.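 Cells were grown in 96-well plates and exposed to the test compound at a single concentration for 48 hours; results are reported as percent growth, with values below 10 considered active.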 Unmarked numbers belong to inactive results. Calls of active or inactive are those of the source."}
{"system": "HL-60(TB) leukemia", "assay": "NCI-60 one-dose screen, 48 h (100 = growth as untreated, 0 = no growth, -100 = all killed)", "details": "10 µM unless noted"}
{"smiles": "COc1ccc(-n2c(-c3ccc(NC(=O)CCCl)cc3)nnc2-c2cc(OC)c(OC)c(OC)c2)cc1", "growth": "-12.6% (active)"}
{"smiles": "O=C(Nc1nc2ccc(C(=O)N3CCN(/C=C/c4ccccc4)CC3)cc2s1)c1ccc(NCCc2ccccc2)c([N+](=O)[O-])c1", "growth": "80.5%"}
{"smiles": "COC(=O)c1nc(=S)[nH]c(C(=O)OC)c1C(=O)c1ccc(Cl)c(Cl)c1", "growth": "101%"}
{"smiles": "O=C1N=c2ccccc2=C1c1sc(=S)n(C2CC(=O)N(c3ccc(Cl)cc3)C2=O)c1O", "note": "(configuration not stated)", "growth": "101%"}
{"smiles": "CCO/C=N/C1=C(C#N)C(c2ccc(Cl)cc2)c2c(c3ccc(C)cc3[nH]c2=O)O1", "note": "(configuration not stated)", "growth": "88.6%"}
{"smiles": "CCOC(=O)N1CCc2c(sc3nc4nc[nH]n4c(=O)c23)C1", "growth": "103%"}
{"smiles": "Cc1ccc(O)c(C(=O)c2ccccc2Cl)c1", "growth": "112%"}
{"smiles": "C=C1CC[C@H](C(C)C)[C@@H]2[C@H]1[C@H]1CC(=C)[C@@H](O)CC[C@@](C)(O)[C@@H]2O1", "growth": "103%"}
{"smiles": "O=C(Cc1cccc2ccccc12)N/N=C/c1ccc2c(c1)CCC2", "growth": "68.3%"}
{"smiles": "CCOC(=O)CCN(C(=O)Nc1ccccc1)C1CCCCC1", "growth": "113%"}
{"smiles": "CCn1cc(C(=O)O)c(=O)c2cnc(N3CCCC3)nc21", "growth": "75.9%"}
{"smiles": "COc1cc2c(c(OC)c1OC)C(=O)CC(c1cccc(C(=O)Nc3cccc(Br)c3)c1)O2", "note": "(configuration not stated)", "growth": "91.8%"}
{"smiles": "Cn1c(=O)c2[nH]c(NN)nc2n(C)c1=O", "growth": "91.6%"}
{"smiles": "COc1nc(OC)nc(-c2cc(-c3cc(OC)c(OC)c(OC)c3)no2)n1", "growth": "95.2%"}
{"smiles": "CCCc1cc(=O)n2c(C(=O)Nc3cccc(C(=O)OCC)c3)c(C(=O)Nc3ccc(F)cc3)sc2n1", "growth": "73.6% [30 µM]"}
{"smiles": "C#CC#CC#CC#CC#CC#CC#CC#CC[C@H]1OC[C@@H](COC(=O)O[C@@H](C(=O)O[C@H]2C[C@@]3(O)[C@@H](OC(=O)c4ccccc4)[C@@H]4[C@]5(OC(C)=O)CO[C@@H]5C[C@H](O)[C@@]4(C)C(=O)[C@H](OC(C)=O)C(=C2C)C3(C)C)[C@@H](NC(=O)c2ccccc2)c2ccccc2)O1", "growth": "6.5% (active)"}
{"smiles": "CNC1=C([N+](=O)[O-])C(c2ccccc2O)C(C#N)=C(c2cccs2)O1", "note": "(configuration not stated)", "growth": "75.1%"}
{"smiles": "COc1cc(C2C=C(c3ccc(Cl)cc3)N=C3SC(C)=CN32)cc(OC)c1OC", "note": "(configuration not stated)", "growth": "93.6%"}
{"smiles": "O=C1/C(=C/c2ccc(O)cc2)CSc2ccc(Cl)cc21", "growth": "22.7%"}
{"smiles": "CC1CC2Oc3ccc(Cl)cc3C(=O)N2O1", "note": "(configuration not stated)", "growth": "110%"}
{"smiles": "COc1cc([C@@H]2c3cc4c(cc3C(OC3O[C@@H]5COC(C)O[C@H]5[C@H](O)[C@H]3O)C3COC(=O)[C@@H]32)OCO4)cc(OC)c1O", "note": "(some centres not stated)", "growth": "-2.39% (active)"}
{"smiles": "O=C1/C(=C/c2ccc(O)cc2)COc2ccc(-c3ccccc3)cc21", "growth": "-51% (active)"}
{"smiles": "NC(=S)N/N=C(\\c1ccc(Cl)cc1)C1CC1", "growth": "75.7%"}
{"smiles": "S=C1NC2(c3ccccc3)CCC(=S)N2c2ccccc21", "note": "(configuration not stated)", "growth": "104%"}
{"smiles": "NCCNc1nc2ccccc2c2c(=O)c3cccc(F)c3sc12", "growth": "53%"}
{"smiles": "CCN(CC)CCCCCCNc1cccc2cc(Br)cnc12", "growth": "-51.7% (active)"}
{"smiles": "CCCC(F)C(=O)O", "note": "(configuration not stated)", "growth": "97.3%"}
{"smiles": "Nc1ncnc2c1ccn2-c1cccc(NC(=O)c2ccc(N3CCOCC3)c(C(F)(F)F)c2)c1", "growth": "54.1%"}
{"smiles": "NS(=O)(=O)c1cc(Br)c2c(c1)S(=O)(=O)NCN2", "growth": "71.2%"}
{"smiles": "O=C1OC(N(Cc2ccc(Cl)cc2)c2ccccc2)c2ccccc21", "note": "(configuration not stated)", "growth": "93.8%"}
{"smiles": "CN(c1ccccc1)c1ncnc2c1ncn2C", "growth": "105%"}
{"smiles": "CN(C)C(=O)c1cc2cnc(Nc3ccc(-c4csc5c(=O)cc(N6CCNCC6)oc45)cc3)nc2n1C1CCCC1", "growth": "-21% (active)"}
{"smiles": "COc1cc2nc(SCc3cc(OC)c(OC)c(OC)c3)n(Cc3ccccc3)c(=O)c2cc1OC", "growth": "11.9%"}
{"smiles": "FC(F)(F)C1=NNC(c2ccc3ccccc3c2)=NN1", "growth": "101%"}
{"smiles": "O=[N+]([O-])c1ccc(Oc2ccccc2Cl)c([N+](=O)[O-])c1", "growth": "-1.82% (active)"}
{"smiles": "Nc1n[nH]c2ccc([C@@H]3Nc4ccc5[nH]ncc5c4[C@H]4C5C=CC(C5)[C@@H]34)cc12", "note": "(some centres not stated)", "growth": "-24.9% (active)"}
{"smiles": "COc1ccc(C(=O)N2N=C(c3ccc(Br)cc3)CC2c2cn(-c3ccccc3)nc2-c2ccccc2)cc1", "note": "(configuration not stated)", "growth": "32.7%"}
